SMILES strings stand for the structures. The panel holds about 79,000 compounds, 15% with a hit somewhere; the sample as a whole holds those more often. Values without a mark were called inactive. Active and inactive are the calls of the source. Rule as the data show it: active = growth inhibition above about 70%; inactive = the rest.

A short description of assay [1]: NCI Yeast Anticancer Drug Screen. Data for the rad50 strain (AID 155).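 Also: 0% = growth of vehicle-only cultures of the same strain.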 As to conditions: S. cerevisiae rad50 strain growth inhibition, active compounds read high. The procedure, abridged: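 Yeast carrying a defined DNA repair defect were exposed to test compounds, and growth was compared with vehicle-treated controls to give percent inhibition.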
A short description of assay [2]: NCI Yeast Anticancer Drug Screen. Data for the mec2-1 strain (AID 157). As to conditions: S. cerevisiae mec2-1 strain, active compounds read high. The gist of the method: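 Strain: mec2-1 (DNA repair/cell cycle alteration). Compound exposure, then growth measured; inhibition expressed relative to vehicle.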
Assay [3] is described as follows: NCI Yeast Anticancer Drug Screen. Data for the sgs1 mgt1 strain (AID 161).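 Also: 0% = growth of cultures given vehicle only.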 As to conditions: S. cerevisiae sgs1 mgt1 strain, active compounds read high. The procedure, abridged: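 Read-out: growth inhibition vs vehicle controls. Cells: mutant yeast strain deficient in DNA damage repair.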
Assay [4] in a line: NCI Yeast Anticancer Drug Screen. Data for the cln2 rad14 strain (AID 165).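 Also: 0% = growth equal to vehicle treated cultures.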 The following applies: S. cerevisiae cln2 rad14 strain, active compounds read high. The gist of the method:
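Compounds are applied to the cln2 rad14 yeast strain, and growth is then compared with that of vehicle-treated cultures to give inhibition.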

A short description of assay [5]: NCI Yeast Anticancer Drug Screen. Data for the bub3 strain (AID 167). The following applies: S. cerevisiae bub3 mutant strain, active compounds read high. The gist of the method: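 Compounds were applied to a genetically altered yeast strain carrying a cell-cycle control defect. Growth inhibition was scored against vehicle-treated controls.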
Assay [6] can be described thus: NCI Yeast Anticancer Drug Screen. Data for the mlh1 rad18 strain (AID 175). The following applies: S. cerevisiae mlh1 rad18 strain growth inhibition, active compounds read high. The procedure, abridged: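 Read-out is yeast growth inhibition, calculated against vehicle-only controls. The compound was applied to a strain engineered with DNA damage repair alterations.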
Where [7] appears, read: at 5.0 µM (retest, dose inferred, filed as 0.5).
The mark [8] stands for this setting: at 50.0 µM (retest, dose inferred, filed as 5.0).

Take `CC(=O)Oc1c(C2CCCCC2)cc([N+](=O)[O-])cc1[N+](=O)[O-]`: the growth inhibition in assay [1] (setting [7]) is 96% (active); in assay [1] (setting [8]), 99% (active); in assay [1] (at 50.0 µM), 99.5% (active); in assay [2] (setting [7]) it was 91% (active); in assay [2] (setting [8]), 99% (active); in assay [2] (at 50.0 µM), 99.7% (active). The growth inhibition in assay [3] (setting [7]) was 98% (active); in assay [3] (setting [8]) it was 99% (active); in assay [3] (at 50.0 µM), 99.5% (active); in assay [4] (setting [7]), 79% (active); in assay [4] (setting [8]), 99% (active); in assay [4] (at 50.0 µM) it was 98% (active). Moreover, the growth inhibition in assay [5] (setting [7]) was 85% (active); in assay [5] (setting [8]) it was 99% (active); in assay [5] (at 50.0 µM) it was 99.5% (active); in assay [6] (setting [7]), 97% (active); in assay [6] (setting [8]), 98% (active); in assay [6] (at 50.0 µM) it was 99.6% (active).
Regarding `c1ccc2c(c1)CC1c3[nH]c4ccccc4c3CCN21` (stereo not given), the growth inhibition in assay [1] (setting [7]) was -6%; in assay [1] (setting [8]) it was -5%; in assay [1] (at 50.0 µM) it was 88.3% (active); in assay [2] (setting [7]) it was 9%; in assay [2] (setting [8]), 6%; in assay [2] (at 50.0 µM), 76.9% (active). Further, the growth inhibition in assay [3] (setting [7]) is -8%; in assay [3] (setting [8]), -10%; in assay [3] (at 50.0 µM) it was 82.8% (active); in assay [4] (setting [7]), 22%; in assay [4] (setting [8]), 31%; in assay [4] (at 50.0 µM) it was 88.2% (active). The growth inhibition is 6% in assay [5] (setting [7]); 23% in assay [5] (setting [8]); 77.7% (active) in assay [5] (at 50.0 µM); 7% in assay [6] (setting [7]); 3% in assay [6] (setting [8]); 74% (active) in assay [6] (at 50.0 µM).
On to `CCN(CC)CCCOC(=O)C(c1ccccc1)C1CCCCC1` (stereo not given), for which the growth inhibition in assay [1] (setting [7]) is 4%; in assay [1] (setting [8]) it was 63%; in assay [1] (at 50.0 µM), 88.5% (active); in assay [2] (setting [7]), 11%; in assay [2] (setting [8]), 71% (active); in assay [2] (at 50.0 µM), 67.5%. The growth inhibition in assay [3] (setting [7]) was 22%; in assay [3] (setting [8]), 94% (active); in assay [3] (at 50.0 µM) it was 90.7% (active); in assay [4] (setting [7]) it was 13%; in assay [4] (setting [8]) it was 41%; in assay [4] (at 50.0 µM), 88.5% (active). Moreover, the growth inhibition in assay [5] (setting [7]) is 16%; in assay [5] (setting [8]) it was 83% (active); in assay [5] (at 50.0 µM) it was 94.1% (active); in assay [6] (setting [7]), 41%; in assay [6] (setting [8]) it was 97% (active); in assay [6] (at 50.0 µM), 98% (active).
`Oc1ccc(C(=C(Br)c2ccccc2)c2ccc(O)cc2)cc1`: the growth inhibition is 98% (active) in assay [1] (setting [7]); 98% (active) in assay [1] (setting [8]); 87.7% (active) in assay [1] (at 50.0 µM); 99% (active) in assay [2] (setting [7]); 99% (active) in assay [2] (setting [8]); 91.5% (active) in assay [2] (at 50.0 µM). The growth inhibition in assay [3] (setting [7]) was 99% (active); in assay [3] (setting [8]) it was 99% (active); in assay [3] (at 50.0 µM) it was 85.1% (active); in assay [4] (setting [7]) it was 99% (active); in assay [4] (setting [8]) it was 99% (active); in assay [4] (at 50.0 µM), 89.5% (active). Moreover, the growth inhibition in assay [5] (setting [7]) was 99% (active); in assay [5] (setting [8]), 99% (active); in assay [5] (at 50.0 µM), 89.3% (active); in assay [6] (setting [7]) it was 99% (active); in assay [6] (setting [8]), 99% (active); in assay [6] (at 50.0 µM), 85.3% (active).
With `CNC(=O)NC(c1cc(OC)c(OC)c(OC)c1)c1cc2c(cc1O)OCO2` (stereo not given), the growth inhibition was -15% in assay [1] (setting [7]); -9% in assay [1] (setting [8]); 17.2% in assay [1] (at 50.0 µM); -1% in assay [2] (setting [7]); -8% in assay [2] (setting [8]); 13.4% in assay [2] (at 50.0 µM). For the same molecule, the growth inhibition was -14% in assay [3] (setting [7]); 5% in assay [3] (setting [8]); -0.1% in assay [3] (at 50.0 µM); -28% in assay [4] (setting [7]); -15% in assay [4] (setting [8]); 23.6% in assay [4] (at 50.0 µM). Moreover, the growth inhibition in assay [5] (setting [7]) was -16%; in assay [5] (setting [8]) it was -4%; in assay [5] (at 50.0 µM), -1.6%; in assay [6] (setting [7]), -19%; in assay [6] (setting [8]), -5%; in assay [6] (at 50.0 µM), 16.8%.
Turning to `CCCCN(CCCC)C(=O)c1ccc(Cl)cc1Cl`, the growth inhibition in assay [1] (setting [7]) was 7%; in assay [1] (setting [8]) it was 97% (active); in assay [1] (at 50.0 µM), 98.5% (active); in assay [2] (setting [7]), 7%; in assay [2] (setting [8]), 98% (active); in assay [2] (at 50.0 µM), 97.7% (active). In addition, the growth inhibition in assay [3] (setting [7]) was 6%; in assay [3] (setting [8]) it was 97% (active); in assay [3] (at 50.0 µM), 98.4% (active); in assay [4] (setting [7]) it was 11%; in assay [4] (setting [8]) it was 87% (active); in assay [4] (at 50.0 µM) it was 96.2% (active). The growth inhibition in assay [5] (setting [7]) is 26%; in assay [5] (setting [8]) it was 90% (active); in assay [5] (at 50.0 µM) it was 96.5% (active); in assay [6] (setting [7]) it was 13%; in assay [6] (setting [8]), 97% (active); in assay [6] (at 50.0 µM) it was 98.3% (active).
Regarding `NN(c1ccccc1)c1cccc2ccccc12`, the growth inhibition is 2% in assay [1] (setting [7]); 96% (active) in assay [1] (setting [8]); -16.4% in assay [1] (at 50.0 µM); -1% in assay [2] (setting [7]); 97% (active) in assay [2] (setting [8]); 3.7% in assay [2] (at 50.0 µM). For the same molecule, the growth inhibition in assay [3] (setting [7]) is 1%; in assay [3] (setting [8]) it was 97% (active); in assay [3] (at 50.0 µM), 39.1%; in assay [4] (setting [7]), -4%; in assay [4] (setting [8]), 95% (active); in assay [4] (at 50.0 µM), -23.8%. Further, the growth inhibition was -1% in assay [5] (setting [7]); 96% (active) in assay [5] (setting [8]); 75.9% (active) in assay [5] (at 50.0 µM); 1% in assay [6] (setting [7]); 96% (active) in assay [6] (setting [8]); 25.1% in assay [6] (at 50.0 µM).
Take `CCCCCCCCCCCC(=O)OC/C=C/COC(=O)c1ccccc1`: the growth inhibition was 2% in assay [1] (setting [7]); 23% in assay [1] (setting [8]); 36% in assay [1] (at 50.0 µM); -3% in assay [2] (setting [7]); 31% in assay [2] (setting [8]); -5.05% in assay [2] (at 50.0 µM). In addition, the growth inhibition in assay [3] (setting [7]) is 1%; in assay [3] (setting [8]) it was 69%; in assay [3] (at 50.0 µM) it was 38.5%; in assay [4] (setting [7]), 0%; in assay [4] (setting [8]) it was 20%; in assay [4] (at 50.0 µM) it was 69.3%. Moreover, the growth inhibition in assay [5] (setting [7]) is -5%; in assay [5] (setting [8]) it was 46%; in assay [5] (at 50.0 µM), 44%; in assay [6] (setting [7]), -7%; in assay [6] (setting [8]) it was 46%; in assay [6] (at 50.0 µM) it was 5.35%.
In the case of `CCCCCCC(C)OC(=O)c1ccccc1C(=O)O` (stereo not given), the growth inhibition in assay [1] (setting [7]) is 7%; in assay [1] (setting [8]) it was 17%; in assay [1] (at 50.0 µM) it was 11.5%; in assay [2] (setting [7]), -11%; in assay [2] (setting [8]), 10%; in assay [2] (at 50.0 µM) it was 0.2%. Moreover, the growth inhibition was -6% in assay [3] (setting [7]); 16% in assay [3] (setting [8]); 17.9% in assay [3] (at 50.0 µM); 6% in assay [4] (setting [7]); 31% in assay [4] (setting [8]); 63.5% in assay [4] (at 50.0 µM). Besides, the growth inhibition is -3% in assay [5] (setting [7]); 9% in assay [5] (setting [8]); 13.3% in assay [5] (at 50.0 µM); -13% in assay [6] (setting [7]); 12% in assay [6] (setting [8]); 14.8% in assay [6] (at 50.0 µM).
`CC(=O)SC(SC(C)=O)SC(C)=O`: the growth inhibition in assay [1] (setting [7]) is 11%; in assay [1] (setting [8]), 93% (active); in assay [1] (at 50.0 µM), 93.9% (active); in assay [2] (setting [7]), 0%; in assay [2] (setting [8]) it was 98% (active); in assay [2] (at 50.0 µM), 93.1% (active). In addition, the growth inhibition is 15% in assay [3] (setting [7]); 94% (active) in assay [3] (setting [8]); 93.1% (active) in assay [3] (at 50.0 µM); 20% in assay [4] (setting [7]); 97% (active) in assay [4] (setting [8]); 89.6% (active) in assay [4] (at 50.0 µM). In addition, the growth inhibition in assay [5] (setting [7]) was 29%; in assay [5] (setting [8]), 99% (active); in assay [5] (at 50.0 µM) it was 92% (active); in assay [6] (setting [7]), 16%; in assay [6] (setting [8]), 99% (active); in assay [6] (at 50.0 µM), 90.5% (active).

For the origin of these results see PubChem BioAssay (NCI).
